# Measurements published in article PMC7862700, “An all-to-all approach to the identification of sequence-specific readers for epigenetic DNA modifications on cytosine”.
# What was measured:
# Assay in all cases: DAPPL (digital affinity profiling via proximity ligation, sequencing); 10 mM Tris-HCl pH 7.5, 50 mM NaCl, 1 mM DTT, 4% glycerol, room temperature, 30 min; GST-TFs on glutathione beads, 16-mer random dsDNA library, 0.1% formaldehyde crosslink after washing; high values mean tight binding
# Settings in all cases: protein: recombinant; tags: N-terminal GST; dsDNA, one strand shown
# FLI1 = biological target: T1, FLI1 (Homo sapiens, UniProt Q01543 1-452)
# T1 sequence: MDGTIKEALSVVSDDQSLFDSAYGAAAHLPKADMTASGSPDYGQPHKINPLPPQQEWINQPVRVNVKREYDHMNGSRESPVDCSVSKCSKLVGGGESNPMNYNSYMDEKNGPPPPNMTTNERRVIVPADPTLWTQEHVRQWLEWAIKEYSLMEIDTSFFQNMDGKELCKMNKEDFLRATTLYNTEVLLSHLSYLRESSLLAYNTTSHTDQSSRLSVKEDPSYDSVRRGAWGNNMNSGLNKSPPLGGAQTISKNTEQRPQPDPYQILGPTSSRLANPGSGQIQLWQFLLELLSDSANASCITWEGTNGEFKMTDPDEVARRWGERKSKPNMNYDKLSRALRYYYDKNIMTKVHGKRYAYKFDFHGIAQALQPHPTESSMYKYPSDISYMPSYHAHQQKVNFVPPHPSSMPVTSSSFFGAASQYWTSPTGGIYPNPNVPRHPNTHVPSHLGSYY
# Summary of the method: (§1)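 Binding signal is defined as a hexamer's read frequency for one factor over its frequency for the tag-only sample. To obtain reads, GST-fused human transcription factors were expressed in yeast, captured on glutathione beads, barcoded with DNA and pooled with that sample. Pools met 200 nmole of a 16-mer random double-stranded DNA library in Tris/NaCl/DTT/glycerol buffer for 30 min at room temperature before washing, 0.1% formaldehyde crosslinking, proximity ligation (BsaI/T4 ligase, 1 h, 37 °C), PCR and Illumina NextSeq500 sequencing.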
# ELK1 = biological target: T2, ELK1 (Homo sapiens, UniProt P19419 1-428)
# T2 sequence: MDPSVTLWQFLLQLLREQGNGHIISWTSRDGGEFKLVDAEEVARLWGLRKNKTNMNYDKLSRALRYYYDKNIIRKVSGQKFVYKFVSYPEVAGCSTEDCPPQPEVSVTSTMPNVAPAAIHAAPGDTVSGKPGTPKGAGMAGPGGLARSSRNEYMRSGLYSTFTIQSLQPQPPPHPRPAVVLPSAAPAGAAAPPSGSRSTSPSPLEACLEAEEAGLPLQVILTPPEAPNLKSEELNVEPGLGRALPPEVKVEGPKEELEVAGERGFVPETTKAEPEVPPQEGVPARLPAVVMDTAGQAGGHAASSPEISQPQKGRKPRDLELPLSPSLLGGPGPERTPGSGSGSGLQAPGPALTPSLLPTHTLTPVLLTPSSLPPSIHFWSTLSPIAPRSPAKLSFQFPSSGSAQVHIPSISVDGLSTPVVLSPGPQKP
# Summary of the method: as §1
# GABPA = biological target: T3, GABPA (Homo sapiens, UniProt Q06546 1-454)
# T3 sequence: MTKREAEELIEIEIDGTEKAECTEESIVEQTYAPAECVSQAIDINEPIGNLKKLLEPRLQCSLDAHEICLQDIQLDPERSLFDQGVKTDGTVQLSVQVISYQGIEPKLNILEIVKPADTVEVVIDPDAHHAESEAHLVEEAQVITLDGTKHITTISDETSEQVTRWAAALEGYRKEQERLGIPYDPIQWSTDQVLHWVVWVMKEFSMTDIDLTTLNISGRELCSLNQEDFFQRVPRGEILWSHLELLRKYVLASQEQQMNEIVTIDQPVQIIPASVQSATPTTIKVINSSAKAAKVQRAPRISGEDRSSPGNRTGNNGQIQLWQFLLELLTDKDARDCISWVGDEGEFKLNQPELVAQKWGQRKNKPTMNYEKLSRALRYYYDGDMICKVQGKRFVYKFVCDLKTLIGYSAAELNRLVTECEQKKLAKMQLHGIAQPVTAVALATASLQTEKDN
# Summary of the method: as §1
# ERG = biological target: T4, ERG (Homo sapiens, UniProt P11308 1-479)
# T4 sequence: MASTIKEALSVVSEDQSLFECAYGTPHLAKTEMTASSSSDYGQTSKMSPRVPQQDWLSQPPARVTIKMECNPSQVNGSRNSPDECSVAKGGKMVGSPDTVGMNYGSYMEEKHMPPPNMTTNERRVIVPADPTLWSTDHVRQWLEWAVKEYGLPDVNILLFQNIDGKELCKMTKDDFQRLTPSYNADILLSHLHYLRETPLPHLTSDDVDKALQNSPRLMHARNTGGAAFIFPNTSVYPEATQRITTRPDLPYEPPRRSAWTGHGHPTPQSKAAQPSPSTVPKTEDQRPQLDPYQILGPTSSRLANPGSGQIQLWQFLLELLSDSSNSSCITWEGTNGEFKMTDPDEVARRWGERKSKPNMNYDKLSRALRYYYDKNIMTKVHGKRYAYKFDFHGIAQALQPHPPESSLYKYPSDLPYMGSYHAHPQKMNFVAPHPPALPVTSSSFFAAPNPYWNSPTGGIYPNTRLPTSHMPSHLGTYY
# Summary of the method: as §1
# ELF1 = ELF1 (Homo sapiens, UniProt P32519 1-619)
# ELF1, sequence (P32519 whole entry): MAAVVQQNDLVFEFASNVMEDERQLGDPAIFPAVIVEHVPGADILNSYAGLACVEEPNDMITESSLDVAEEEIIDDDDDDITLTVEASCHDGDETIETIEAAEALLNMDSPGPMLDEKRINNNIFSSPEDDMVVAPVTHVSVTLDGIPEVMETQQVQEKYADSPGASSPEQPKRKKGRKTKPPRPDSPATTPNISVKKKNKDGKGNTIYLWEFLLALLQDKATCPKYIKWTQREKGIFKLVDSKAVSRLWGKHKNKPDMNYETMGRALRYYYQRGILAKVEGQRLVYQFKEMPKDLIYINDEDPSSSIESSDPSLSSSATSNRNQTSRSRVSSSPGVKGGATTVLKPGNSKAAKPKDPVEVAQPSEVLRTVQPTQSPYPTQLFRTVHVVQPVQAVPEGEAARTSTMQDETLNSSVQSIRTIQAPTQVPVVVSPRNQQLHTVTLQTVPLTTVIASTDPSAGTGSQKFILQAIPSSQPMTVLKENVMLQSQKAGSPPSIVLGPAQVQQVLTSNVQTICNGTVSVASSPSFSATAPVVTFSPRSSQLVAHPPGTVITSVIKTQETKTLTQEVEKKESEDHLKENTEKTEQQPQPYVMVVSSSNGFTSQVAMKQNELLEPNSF
# Summary of the method: as §1
# EHF = biological target: T5, EHF (Homo sapiens, UniProt Q9NZC4 1-300)
# T5 sequence: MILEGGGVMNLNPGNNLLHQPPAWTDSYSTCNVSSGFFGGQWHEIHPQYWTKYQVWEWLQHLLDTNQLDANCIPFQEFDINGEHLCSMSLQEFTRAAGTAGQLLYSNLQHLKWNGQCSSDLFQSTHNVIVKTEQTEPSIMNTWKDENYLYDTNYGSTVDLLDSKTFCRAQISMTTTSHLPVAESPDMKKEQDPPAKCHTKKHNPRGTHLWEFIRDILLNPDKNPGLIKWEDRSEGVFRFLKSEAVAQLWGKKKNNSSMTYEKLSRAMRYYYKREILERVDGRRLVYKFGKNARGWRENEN
# Summary of the method: as §1
# SPI1 = SPI1 (Homo sapiens, UniProt P17947 1-270)
# Summary of the method: as §1
# SPIB = SPIB (Homo sapiens, UniProt Q01892 1-262)
# SPIB, sequence (Q01892 whole entry): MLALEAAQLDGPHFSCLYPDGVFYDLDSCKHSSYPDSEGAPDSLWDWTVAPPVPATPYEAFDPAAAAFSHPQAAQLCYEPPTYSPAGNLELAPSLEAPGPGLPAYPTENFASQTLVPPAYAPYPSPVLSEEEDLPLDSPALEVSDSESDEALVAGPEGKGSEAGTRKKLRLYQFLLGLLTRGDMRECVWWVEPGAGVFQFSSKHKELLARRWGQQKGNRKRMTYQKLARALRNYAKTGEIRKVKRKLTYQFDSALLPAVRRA
# Summary of the method: as §1
# ELK3 = biological target: T6, ELK3 (Homo sapiens, UniProt P41970 1-407)
# T6 sequence: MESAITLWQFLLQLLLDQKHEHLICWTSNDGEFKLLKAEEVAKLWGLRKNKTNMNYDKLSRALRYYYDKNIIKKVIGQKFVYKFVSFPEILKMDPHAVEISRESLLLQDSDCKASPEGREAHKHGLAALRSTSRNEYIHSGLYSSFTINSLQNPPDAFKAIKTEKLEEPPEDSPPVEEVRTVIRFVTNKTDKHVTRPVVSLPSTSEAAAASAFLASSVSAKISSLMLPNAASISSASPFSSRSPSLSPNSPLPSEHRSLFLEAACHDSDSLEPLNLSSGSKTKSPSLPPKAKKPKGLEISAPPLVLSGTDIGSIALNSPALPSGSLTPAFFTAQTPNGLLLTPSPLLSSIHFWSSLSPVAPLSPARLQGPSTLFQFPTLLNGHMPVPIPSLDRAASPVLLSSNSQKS
# Summary of the method: as §1
sequence,measurement,setting,value
TTAATA,binding signal,FLI1,"1.28 fold enrichment (6-mer frequency, TF over GST control)"
same,binding signal,ELK1,"1.23 fold enrichment (6-mer frequency, TF over GST control)"
same,binding signal,GABPA,"1.18 fold enrichment (6-mer frequency, TF over GST control)"
same,binding signal,ERG,"1.16 fold enrichment (6-mer frequency, TF over GST control)"
same,binding signal,ELF1,"1.16 fold enrichment (6-mer frequency, TF over GST control)"
same,binding signal,EHF,"1.23 fold enrichment (6-mer frequency, TF over GST control)"
same,binding signal,SPI1,"1.09 fold enrichment (6-mer frequency, TF over GST control)"
same,binding signal,SPIB,"1.22 fold enrichment (6-mer frequency, TF over GST control)"
same,binding signal,ELK3,"1.29 fold enrichment (6-mer frequency, TF over GST control)"
